Compound activity: PubChem BioAssay, Broad Institute
TcdB GH inh – inhibitors of Clostridioides difficile toxin B glycohydrolase; inhibition, % at 9.99 µM; AID 652162; 350,000 compounds, 0.24% hits; P18177; TcdB glycohydrolase enzymatic assay, plate reader; in the data active = inhibition above about 10%
BH1578 lux ind – inducers of Vibrio cholerae quorum light production without autoinducers | V. cholerae BH1578 lux reporter, luminescence, 6 h | activation, % at 18.7 µM | 350,000 compounds, 0.16% hits | AID 588436; in the data active = activation mostly above about 9.7%, no sharp cut-off
FadD28 FP inh – blocks FadD28 binding to the bisubstrate probe. AID 588549. fluorescence polarization. inhibition, % at 12.5 µM. 360,000 compounds, 0.22% hits; in the data active = inhibition above about 8.5%, passing the limit was not always enough
Mtb BioA inh – inhibitors of Mycobacterium tuberculosis BioA enzyme; purified M. tuberculosis BioA enzyme, plate reader; inhibition, % at 9.99 µM; 360,000 compounds, 0.096% hits; AID 602481; in the data active = inhibition above about 40%
A number is an active result; 0 = inactive; - = no result given; ! = not confirmed by another sample. Sampled rows, rich in hits. Any-hit rate of the full collection: about 0.54%.

SMILES | TcdB GH inh | BH1578 lux ind | FadD28 FP inh | Mtb BioA inh
COC(=O)c1ccccc1-c1ccc(/C=N/NC(=O)c2cc3ccccc3o2)o1 | - | 0 | 0 | -
O=C(CN1C(=O)N/C(=C\c2ccccc2OCc2ccc(C(=O)O)cc2)C1=O)Nc1ccc(F)cc1 | 0 | 0 | 0 | 0
CCOc1cc(/C=N/O)ccc1OCc1ccc(C)cc1 | 11 | 0 | 0 | -
O=C(C[C@@H]1CC[C@H](NS(=O)(=O)c2ccc(F)cc2)[C@H](CO)O1)N1CCc2ccccc2C1 | 0 | - | - | 0
N#CC(C#N)=NNc1ccc(S(N)(=O)=O)cc1 | 0 | 0 | 25 | 0
N#CC1=C(N)OC2=C(CN(Cc3ccccc3)C/C2=C\c2cccnc2)C1c1cccnc1 (configuration not stated) | - | 0 | 0 | 0
CC(C)NC(=O)Nc1ccc2c(c1)C(=O)N([C@H](C)CO)C[C@@H](C)[C@H](CN(C)Cc1ccc3c(c1)OCO3)O2 | 0 | - | - | 0
CCN(C(=O)CN1C(=O)NC2(CCC(C)CC2)C1=O)C1CCCCC1 (configuration not stated) | 14 | 0 | 0 | 0
COc1ccc(C(=O)CSc2nc(-c3ccccn3)nc(C)c2Cl)cc1 | 0 | 0 | 0 | 0
O=C(Cc1ccc(Cl)cc1)NNc1c(F)c(F)cc(F)c1F | 0 | 0 | 0 | -
O=C1CC(c2ccccc2)C(C(=O)O)N1 (configuration not stated) | 0 | 0 | 0 | 0
COc1cccc(-c2ccc(CC[C@H]3O[C@H]4CC[C@H](CO)O[C@H]4C[C@@H]3NC(=O)c3cnccn3)cc2)c1 | 0 | - | - | -
Nc1c(Cl)ncnc1NCCc1ccc(O)cc1 | 11 | 0 | 0 | -
CN1c2ccc(-c3ccccc3)cc2[C@H]2[C@H](CCN2C(=O)CN2CCOCC2)[C@H]1CO | 13.8 | - | - | 0
O=c1[nH]nc(-c2ccc(F)cc2)cc1Cc1ccccc1 | 10 | 0 | 0 | -
Cc1nc(N)nc(-c2ccccc2O)n1 | - | 16.7 | 0 | 0
Cc1cccc(-c2n[nH]c(=S)n2/N=C/C=C/c2ccco2)c1 | 10.1 | 0 | 0 | 0
O=C1NC(=O)N(Cc2ccc(F)cc2)C(=O)/C1=C\c1ccoc1 | 0 | 0 | 11 | 0
CN1C(=O)NC(c2ccc(O)cc2)C2=C1CN(c1ccccc1)C2=O (configuration not stated) | 0 | 0 | 0 | 0
Nc1nc(Nc2ccccc2)n[nH]1 | 12.9 | 0 | 0 | 0
O=C(COc1cccc(C(F)(F)F)c1)N1CCN(c2ccc(O)cc2)CC1 | 15.8 | 0 | 0 | 0
CO[C@H]1CN(C)C(=O)c2cc(NC(=O)c3cc(C)on3)ccc2OC[C@@H](C)N(C(=O)C2CC2)C[C@@H]1C | 0 | - | - | 0
Cc1noc(C)c1S(=O)(=O)Nc1ccc2c(c1)C(=O)N([C@H](C)CO)C[C@@H](C)[C@@H](CN(C)C(=O)c1ccncc1)OCCCC[C@H](C)O2 | 0 | - | - | 0
COc1ccc(S(=O)(=O)Nc2cccc3c2O[C@@H](CN(C)S(=O)(=O)c2ccc(OC)cc2)[C@@H](C)CN([C@H](C)CO)C3=O)cc1 | 0 | - | - | -
Cc1ccccc1NC(=O)C1CC(=O)N(c2ccc3c4c(cccc24)CC3)C1 (configuration not stated) | - | 25 | 0 | 0
SMILES | TcdB GH inh | BH1578 lux ind | FadD28 FP inh | Mtb BioA inh
Cc1ccccc1S(=O)(=O)NCC[C@H]1CC[C@H](NC(=O)C2CCOCC2)[C@H](CO)O1 | 0 | - | - | 0
OCC1CCCN(C(=S)Nc2ccc(Nc3ccccc3)cc2)C1 (configuration not stated) | 11 | 0 | 0 | 0
COC(=O)c1sc2nc(SCc3cccc(Cl)c3)n(N)c(=O)c2c1C | 0 | 0 | 0 | -
CCN(CC)c1ccc(/C=C2\C(=O)c3ccc(C(=O)O)cc3C2=O)cc1 | - | 0 | 25.1 | -
CNc1nc(C23CC4CC(CC(C4)C2)C3)cs1 | 12 | 0 | 0 | -
CC(C)c1ccc(/C=N/Nc2ccc(C(=O)O)cc2)cc1 | 0 | 0 | 0 | -
CN(C)C(=O)C[C@@H]1CC[C@H](NC(=O)C2CC2)[C@H](CO)O1 | 0 | - | - | 0
O=C(C[C@@H]1C=C[C@@H](NC(=O)c2ccc(F)cc2)[C@H](CO)O1)NCCc1ccccc1 | 0 | - | - | 0
COc1ccc(C(=O)N2CCCCC2)cc1S(=O)(=O)Nc1cccc(C(=O)O)c1 | 0 | 0 | 0 | 0
Cc1ccccc1-n1ncc2c1CC(C)(C)CC2NC(=O)CCC1=NNC(=O)CC1 (configuration not stated) | 0 | 0 | 0 | 0
Cc1cccc(N=C2NC(=O)/C(=C/C=C/c3ccco3)S2)c1C | - | 0 | 11 | -
O=c1c(O)c(-c2cc(O)c(O)c(O)c2)oc2cc(O)cc(O)c12 | 0 | 0 | 14 | 0
CCCC#Cc1ccc2c(c1)O[C@H](CN(C)C(=O)NC(C)C)[C@H](C)CN([C@H](C)CO)S2(=O)=O | 0 | - | - | 0
Oc1ccc(Cc2ccc(Cl)cc2)c(O)c1 | 10 | 0 | 0 | 0
O=C1c2cc(Br)ccc2N(Cc2ccc(Br)cc2)S(=O)(=O)C1c1cc(Cl)c(Cl)cc1[N+](=O)[O-] (configuration not stated) | 0 | 0 | 30 | 0
C[C@H](CO)N1C[C@H](C)[C@H](CN(C)Cc2ccc(Cl)c(Cl)c2)Oc2ccc(NC(=O)CCN3CCOCC3)cc2CC1=O | 0 | - | - | 0
Cc1ccc(C)c(CN2C(=O)COc3ccc(C(=O)c4ccccc4C(=O)O)cc32)c1 | 14 | 0 | 0 | -
O=C([C@H]1[C@H](CO)[C@H]2Cn3c(cccc3=O)[C@@H]1N2C(=O)CC1CC1)N1CCc2ccccc2C1 | 0 | - | - | -
C[C@H](CO)N1C[C@H](C)[C@@H](CN(C)C(=O)Nc2ccc(C(F)(F)F)cc2)Oc2c(NS(=O)(=O)c3ccccc3)cccc2C1=O | 10! | 0 | 0 | 0
COc1ccc(CCNc2nc(C)c(C(C)=O)s2)cc1OC | - | 0 | 0 | 81
Oc1ccc(/C=N/NC(=S)Nc2cccnc2)cc1O | 26 | 0 | 0 | -
Cn1c(SCC(=O)c2cc3ccccc3o2)nnc1-c1ccccc1 | 11.1 | 0 | 0 | 0
O=C1CSC(=S)N1/N=C/c1ccc(O)c(O)c1O | - | 0 | 9.4 | 0
COc1ccc(-c2cnc3c(c2)C(=O)N([C@@H](C)CO)C[C@@H](C)[C@H](CN(C)Cc2ccccc2)O3)cc1 | 0 | - | - | 0
COc1ccccc1CNC(=O)C[C@@H]1C[C@H]2c3cc(NC(=O)NC4CCCC4)ccc3O[C@H]2[C@@H](CO)O1 | 0 | - | - | 0
SMILES | TcdB GH inh | BH1578 lux ind | FadD28 FP inh | Mtb BioA inh
CCCNC(=O)[C@@H]1[C@@H](CO)[C@@H]2Cn3c(ccc(-c4ccccc4)c3=O)[C@@H]2N1C(=O)c1ccccc1F | 0 | - | - | 0
COc1ccc(S(=O)(=O)Nc2ccc3oc(C)c(C(=O)O)c3c2)cc1 | 15 | 0 | 0 | 0
O=CN(c1ccccc1)c1ccc2ccccc2c1 | 13 | 0 | 0 | -
Cc1ccc(S(=O)(=O)Nc2ccc(O)c3ccccc23)c(C)c1 | 0 | 0 | 54.6 | 0
CCn1c(C)cc(/C=C2/SC(=S)NC2=O)c1C | 0 | 0 | 0 | -
NC1=NC[C@H](Cc2ccc(O)cc2)N1CCc1cc(C(F)(F)F)cc(C(F)(F)F)c1 | 11 | 0 | 0 | 0
COc1ccccc1NC(=O)COC(=O)c1cc2ccccc2cc1O | 0 | 0 | 0 | 0
C[C@H](CO)N1C[C@H](C)[C@@H](CN(C)Cc2ccc(Cl)c(Cl)c2)Oc2c(NC(=O)Nc3ccc(C(F)(F)F)cc3)cccc2C1=O | 0 | - | - | 0
O=C(OCC(=O)N1CCCCC1)c1ccccc1SCC(=O)N1CCCCC1 | 16 | 0 | 0 | 0
O=C(C[C@@H]1C[C@H]2c3cc(NC(=O)c4cccnc4)ccc3O[C@H]2[C@@H](CO)O1)NCc1cccc(F)c1 | 0 | - | - | 0
